Only some compounds are listed: those with a hit (about 19% of all), similar ones and a draw of the others.
TDP1 cell CPT – DT40-hTDP1 cell growth loss with CPT | AID 686979 | Potency, µM (highest dose often 46.2 µM), for inactives: at the highest dose activity change, negative = growth inhibition, actives largely listed as inhibitors | 420,000 tested, 12% active | chicken DT40 Tdp1-/-;hTDP1 cells + 20 nM CPT, ATP luminescence, 48 h; note: potency is the fitted concentration of half-maximal effect; nearly all actives have a fitted effect of over 55% in size
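Cell growth measured by CellTiter-Glo luminescence after a minimum 48 h, 37 C compound exposure with 20 nM CPT in Tdp1-knockout DT40 cells stably expressing hTDP1, seeded 400/well; qHTS titration format.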
IL1B secr inh – inhibitors of inflammasome signaling (IL-1 beta secretion); THP-1 LPS/ATP IL-1B secretion, AlphaLISA, 16 h; active compounds read low; activity change, % at 57.5 µM; 360,000 tested, 4.7% active; in the data active = activity change below about -50%; inconclusive = mostly about -30% to -49%
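THP-1 cells pretreated 1 hr with compounds (up to 57.5 uM final), then stimulated with LPS (250 ng/mL final) plus ATP (1.25 mM final); secreted IL-1B measured by AlphaLISA after 16 hr, decreased signal indicating inhibition.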
HT1080 IDH1KD tx – kills HT-1080 cells with IDH1 knockdown; HT-1080 IDH1 knockdown viability, ATP luminescence, 48 h; Potency, µM (titrated, usually from 46.1 µM), without a hit: top-dose activity, negative = toxicity, actives largely listed as cytotoxic; 360,000 tested, 2% active; AID 686971;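 note: potency is the fitted concentration of half-maximal effect; 0% = DMSO wells and -100% = cell-free medium wells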
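In this qHTS, HT-1080 cells depleted of IDH1 are exposed for 48 h at 37 °C to compound titrations. Toxicity is scored from CellTiter-Glo luminescence, with DMSO as full viability and medium alone as none.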
DT40 TDP1 no CPT – qHTS for Inhibitors of human tyrosyl-DNA phosphodiesterase 1 (TDP1): qHTS in cells in absence of CPT. DT40 Tdp1-/- hTDP1 cells, no CPT, ATP luminescence, 48 h. Potency, µM (highest dose often 46.2 µM), without a hit: at the top dose activity change, negative = growth inhibition, most hits filed as inhibitors. 420,000 tested, 15% active. AID 686978, 2013; note: potency is the fitted concentration of half-maximal effect; nearly all actives have a fitted effect of over 55% in size
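Growth kinetics read by CellTiter-Glo luminescence after ≥48 hr at 37 °C. Cells: DT40 Tdp1-/- stably carrying human TDP1, 400 per well, compound exposure in the absence of CPT (DMSO vehicle).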
uPA surface inh – cell surface uPA generation inhibition; cell surface uPA generation assay, qHTS; Potency, µM (doses to about 38.3 µM), for inactives: at the highest dose activity change, negative = inhibition, usual class: inhibitors; 330,000 tested, 0.31% active; AID 540303; active = well fitted inhibition curve with a large enough effect; inconclusive = small, poorly fitted or top-dose-only effect; inactive = no such curve, though single readings can be large or run the other way; tested in mouse RAW 264.7 cells; note: potency is the fitted concentration of half-maximal effect; nearly all actives have a fitted effect of over 55% in size
HT1080NT lethal – kills 2HG-producing HT-1080-NT fibrosarcoma cells; Potency, µM (series often up to 46.1 µM), for inactives: at the highest dose activity, negative = less viability, hits mostly cytotoxic; HT-1080-NT fibrosarcoma viability, CellTiter-Glo ATP luminescence, 48 h; 360,000 tested, 1.6% active; AID 686970;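 note: NT is the 2HG producing partner of a matched IDH1 knockdown line; potency is the fitted concentration of half-maximal effect; 0% = DMSO-treated cells and -100% = media-only wells without cells; nearly all actives have a fitted effect of over 55% in size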
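Read-out is CellTiter-Glo luminescence after 10 minutes at room temperature, following 48 hours' compound treatment of HT-1080-NT cells (750 cells/well, RPMI, 5% FBS, 37 degrees C).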
Numbers without * were called inactive; ? = inconclusive; . = not tested or not shown. Unless noted, calls come from the whole dose curve; as a rule, active = well fitted curve in the direction sought with a large enough effect; inconclusive = small, poorly fitted or top-dose-only effect, or another doubt; inactive = no such curve, though single readings can be large; an effect the other way counts as inactive or inconclusive. Unless noted, % is set by controls: 0 for no effect and ±100 for the full control effect.

SMILES	TDP1 cell CPT	IL1B secr inh	HT1080 IDH1KD tx	DT40 TDP1 no CPT	uPA surface inh	HT1080NT lethal
CCCc1nc(SCC(=O)Nc2cc(C)on2)c2ccccc2n1	?	?	-27%	?	-10%	-18%
COc1ccccc1-c1cnc(C(O)c2ccc(CN3CCCCC3)cc2)[nH]1 (stereo not given)	-15%	8	20%	-12%	.	9%
CC(C)(C)c1cccc(P(=O)(c2ccccc2)c2ccccc2)c1O	2%	-71*	-6%	-9%	-1%	-22%
CC1=C(c2ccc(C)cc2)S(=O)(=O)N(Cc2ccc(C(=O)Nc3ccccc3C)cc2)C1=O	7.3µM*	.	.	8.2µM*	.	.
COc1cccc(NC(=O)Nc2ccc3nc(N4CCN(C)CC4)cc(C)c3c2)c1	?	.	.	15µM*	.	.
CCOC(=O)c1c(NC(=O)C(C)OC(=O)c2ccc(NC(=O)CC#N)cc2)sc2c1CCCC2 (stereo not given)	23µM*	-80*	-21%	?	4%	-5%
CCCC(=O)Nc1nnc2n1CCS2	0%	.	.	0%	.	.
Cc1cccc(N(CC(=O)NC2CCCC2)C(=O)c2nsc(Cl)c2Cl)c1C	?	-5	-10%	?	11%	-2%
COc1ccccc1CNC(=O)CCCC(=O)n1ncc2cc(C)ccc21	-24%	-4	-1%	1%	-41%	-6%
COc1cccc(-c2cccc3c2NC(=O)C3(C)Cc2cccc(F)c2)c1 (stereo not given)	?	13	?	21µM*	.	?
COc1ccc(CN(C)C(=O)Cn2cc(C)c(=O)[nH]c2=O)cc1OC	-20%	0	0%	-1%	-15%	2%
Cc1cc(=O)oc2c(C(=O)/C=C\c3cccs3)c(O)ccc12	?	-99*	21µM*	?	-7%	?
COc1cccc(-n2cc(C(=O)Nc3ccccc3C(N)=O)c3ccccc3c2=O)c1	?	.	.	10µM*	.	.
CN(Cc1ccccc1)C(=O)c1csc([C@H]2C[C@H](O)[C@@H](CO)O2)n1	7%	5	3%	-1%	.	15%
N#Cc1c(C#N)c(-c2ccccc2)n(-c2ccccc2)c1N	15µM*	-15	-21%	12µM*	-6%	-24%
COc1ccc(-c2cc(-c3ccccc3)c(C#N)c(SCC(=O)O)n2)cc1	-28%	-6	-2%	?	9%	7%
O=C(Nc1nc2n(n1)C(c1ccc(Cl)cc1)CC(c1ccc(Cl)cc1)N2)c1ccco1 (stereo not given)	?	?	23µM*	?	-3%	23µM*
CN(C)/C=C/C1=C([N+](=O)[O-])C(c2cccc([N+](=O)[O-])c2)NC(=O)N1 (stereo not given)	-2%	-4	2%	0%	1%	0%
O=C(NCc1ccc(F)cc1)c1ccc(NC(=O)N2CC3CCCN3c3ccccc32)cc1 (stereo not given)	16µM*	.	.	12µM*	.	.
COc1ccc2nc(N3CCN(C(=O)C4CC4)CC3)sc2c1	-3%	.	.	-25%	.	.
COc1ccc(CCN(C)c2ncnc3sccc23)cc1OC	?	-53*	-7%	-61%	?	-16%
Cc1ccc(N2CCN(/N=C/c3ccncc3)CC2)cc1	21µM*	3	0%	18µM*	?	18%
COc1cccc(CN(C)CCCn2cnc(C(=O)Nc3ccc(C)c(C)c3)n2)c1	21µM*	-22	-2%	?	-4%	-4%
Cc1cccc(C)c1NS(=O)(=O)c1c(C(=O)N2CCCCC2)c(C)n(C)c1C	-17%	-9	9%	10%	1%	14%
CO/N=C/C(C#N)=C/c1cc(C(=O)c2ccccc2)cn1C	-20%	-12	-18%	21µM*	0%	-13%
